Measurements: PubChem BioAssay AID624267 (The Scripps Research Institute Molecular Screening Center, 2012)
In all, about 360,000 compounds went through this assay and about 1,400 (0.39%) were called active. Only a selection was taken, and actives are over-represented in it overall. Unmarked numbers belong to inactive results. Rule as the data show it: active = inhibition above about 21%; inactive = the rest.

biological target: Receptor-interacting serine/threonine-protein kinase 2 (Homo sapiens) (UniProt O43353); assay: inhibitors of RIPK2 association with NOD2 – fluorescence, CHO cells, BLA complementation, primary screen (AID 624267); conditions: CHO BLA complementation NOD2-RIPK2, CCF4 ratio; at 4.98 µM; hits give high values;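 also: 0% = vehicle only and 100% = reference blocker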
Sequence (O43353 whole entry, looked up): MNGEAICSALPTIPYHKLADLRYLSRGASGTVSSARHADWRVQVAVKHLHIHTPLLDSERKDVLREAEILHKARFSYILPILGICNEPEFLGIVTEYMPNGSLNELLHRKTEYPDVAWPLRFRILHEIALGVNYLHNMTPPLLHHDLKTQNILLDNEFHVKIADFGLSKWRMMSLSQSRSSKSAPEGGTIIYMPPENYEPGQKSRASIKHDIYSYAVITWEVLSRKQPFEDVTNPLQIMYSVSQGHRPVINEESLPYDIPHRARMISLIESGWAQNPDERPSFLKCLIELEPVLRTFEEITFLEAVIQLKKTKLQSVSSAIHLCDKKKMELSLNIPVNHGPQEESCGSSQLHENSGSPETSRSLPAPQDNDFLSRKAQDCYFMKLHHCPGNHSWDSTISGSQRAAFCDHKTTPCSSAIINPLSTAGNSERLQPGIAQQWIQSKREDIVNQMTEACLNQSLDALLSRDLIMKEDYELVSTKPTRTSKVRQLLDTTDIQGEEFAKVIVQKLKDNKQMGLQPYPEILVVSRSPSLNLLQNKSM

Row | SMILES | inhibition
1 | O=C(NC(=S)NC1CCSC1=O)c1ccccc1F (stereo unspecified) | -9.93%
2 | COc1ccc2c(c1OC)C(=O)OC2Nc1nc(-c2ccccc2)cs1 (stereo unspecified) | 21.7% (active)
3 | Cc1ccc(NS(=O)(=O)c2ccc(C(=O)NCCCN3CCOCC3)cc2)cc1 | -3.35%
4 | C=CCn1c(-c2ccccc2OCC)n[nH]c1=S | 0.62%
5 | COC(=O)c1ccc(C2NC(=O)NC(C)=C2C(=O)N(C)C)cc1 (stereo unspecified) | -10%
6 | O=C(Nc1ccccc1)C1CC(=O)n2c(nc3ccccc32)N1 (stereo unspecified) | -8.18%
7 | Cc1ccc(C(=O)Nc2c(-c3ccccc3)[nH][nH]c2=O)cc1 | -2.83%
8 | O[C@H]1CN(Cc2cccs2)[C@@H](c2ccc(Cl)cc2)C[C@@H]1n1cc(C2CC2)nn1 | 5.68%
9 | CCCc1c(C(=O)Nc2ccc(F)cc2)cnn1-c1ccccc1 | -3.44%
10 | Fc1ccc(N2N=C(c3cccs3)CC2c2ccco2)c(F)c1 (stereo unspecified) | -13.7%
11 | COc1cc(C(O)c2nc(-c3cccc(C(=O)O)c3)cs2)ccc1F (stereo unspecified) | -2.31%
12 | CCCCC(CC(C)O)c1n[nH]c(=S)n1-c1ccccc1 (stereo unspecified) | -17.4%
13 | CCOC(=O)c1c(NC(=O)C2CCN(S(=O)(=O)c3ccc(Cl)cc3)CC2)sc2c1CCCC2 | 4.57%
14 | COCCNC(=O)C(c1ccc(C)o1)N(Cc1cccs1)C(=O)c1snc(C(N)=O)c1N (stereo unspecified) | -22%
15 | O=C(CCc1ccccc1)NCCc1cccs1 | -5.14%
16 | COc1ccc(-c2nc3cnccn3c2NC(C)(C)CC(C)(C)C)cc1O | 7.55%
17 | CCN(C(=O)Cc1nc(N)n[nH]1)C1(C(=O)Nc2ccccc2)CCCCC1 | -2.08%
18 | COc1ccccc1CSc1ncc(-c2ccc([N+](=O)[O-])cc2)[nH]1 | 29.2% (active)
19 | Cc1ccnc(NC(=O)CCC(=O)N(CC(=O)NCCc2ccccc2)Cc2cccs2)c1 | 0.75%

Row | SMILES | inhibition
20 | Cc1cc(NS(=O)(=O)c2ccc(NC(=S)NC(=O)c3ccc(F)cc3Cl)cc2)no1 | -13%
21 | COc1ccc(OC)c(CN2C(=O)CCC2(C)C(=O)NC2CCCCCC2)c1 (stereo unspecified) | -0.24%
22 | Cc1cccc(C)c1NC(=O)CCS(=O)(=O)c1cccc2nsnc12 | 7.27%
23 | O=C1C(=O)N(CC2COc3ccccc3O2)c2ccccc21 (stereo unspecified) | 22.5% (active)
24 | COc1cc2c(cc1OC)C1C(=O)c3cc(OS(C)(=O)=O)c(OC)cc3C1N(C)C2=O (stereo unspecified) | 3.51%
25 | COC(C)(C)[C@]12CC(O)(C(C)C)ON1[C@H]1CCCCC1N2O (stereo partly specified) | -0.99%
26 | CCC1Sc2ccc(S(=O)(=O)CCC(=O)NCc3cccs3)cc2NC1=O (stereo unspecified) | -15.1%
27 | CCn1cc(C(=O)NCC2COc3ccccc3O2)c2cc(OC)c(OC)cc2c1=O (stereo unspecified) | -5.84%
28 | O=C(CNC(=O)OCc1ccccc1)Oc1cc2oc(=O)cc(-c3ccccc3)c2cc1Cl | 52.2% (active)
29 | CC(C)CNC(=S)NNC(=O)c1nn(C)cc1Cl | -4.5%
30 | CN1CCN(/N=C/c2ccc(-c3ccc([N+](=O)[O-])cc3)o2)CC1 | 21.4% (active)
31 | COc1cc(C=NC2CCCCC2)ccc1O | 0.2%
32 | COC(=O)N1CN(C(=O)OC)CN(C(=O)OC)C1 | -12.2%
33 | CC(C)N1C(=O)c2ccccc2NC(=O)C1C(=O)NCc1cccs1 (stereo unspecified) | -11.7%
34 | Nc1c(-c2cccc(Cl)c2)cnn1-c1cccc([N+](=O)[O-])c1 | -0.26%
35 | O=C(Nc1ccccc1Cl)/C(Cl)=C(\Cl)S(=O)c1ccccc1 (stereo unspecified) | 70.5% (active)
36 | O=C(NC1=CC(=O)c2ccccc2C1=O)c1ccccc1 | 60.6% (active)
37 | Cc1ccc(CS(=O)(=O)CCC(=O)NCc2ccc(F)cc2)cc1 | 10.2%
38 | COc1ccc2ccccc2c1CNCc1ccccn1 | -4.61%

Row | SMILES | inhibition
39 | Cc1ccc(S(=O)(=O)N2CCN(C(=O)c3cc(S(=O)(=O)N4CCOCC4)ccc3F)CC2)cc1 | -18.2%
40 | O=C(CCC(=O)N1CCCC1)Nc1ccc([N+](=O)[O-])cc1 | -7.75%
41 | O=C(O)CCC(=O)Nc1ccc(N2CCOCC2)cc1 | -4.21%
42 | COCCCn1c(Cc2csc(Nc3cccc(Cl)c3)n2)nnc1SCC(=O)OC1CCCCC1 | -7.45%
43 | O=[N+]([O-])c1ccc(CN2CC(N3CC=CC3)CS2(=O)=O)cc1 (stereo unspecified) | -11%
44 | CC1(C)NC(=O)N(CC(=O)Nc2ccc(-c3ccccc3)cc2)C1=O | 4.81%
45 | CC1CCN(C(=O)c2ccccc2NC(=O)Cc2ccccc2)CC1 | -1.45%
46 | CN(C)/C=C(/C(=O)c1ccccc1)S(=O)(=O)c1ccc(Cl)cc1 | 10.5%
47 | Cc1nn(C)cc1N1C(=O)c2cccc3c(N)ccc(c23)C1=O | 24.3% (active)
48 | O=C(CN1C(=O)NC2(CCCCC2)C1=O)N1CCN(C(=O)c2cccs2)CC1 | -8.73%
49 | Cc1ccc(S(=O)(=O)n2cnc3ccccc32)c(C)c1 | 3.17%
50 | CCN(C(=O)CSc1cccc[n+]1[O-])c1ccccc1 | 1.91%
51 | Cc1ccc(NC(=O)Cn2sc3ccccc3c2=O)cc1 | 22.1% (active)
52 | O=C(CNC(=O)c1ccccc1)NCC(=O)OCc1ccc(Cl)cc1 | 1.19%
53 | O=C(O)COc1ccc(/C=N/O)cc1Br | 11.6%
54 | Cc1c(-c2ccccc2)cn2c1-c1ccc(C)n1CC2 | -12.5%
55 | O=C(c1cccc(-n2cccc2)c1)N1CCN(S(=O)(=O)c2ccc(F)cc2)CC1 | -0.82%
56 | Cc1nnc(SCC(=O)Nn2cnnc2)s1 | 34.9% (active)
